An excerpt weighted towards active compounds, which were near 2.9% of everything screened.
p53 reactivator – restores transcriptional activity of mutant p53. H1299 p53-A138V BP100-luciferase reporter, luminescence, 24 h. Potency, µM (doses to about 92.2 µM), for the others: at the highest dose activity change, positive = activation, hits mostly activators. actives 0.063% (n = 320,000). AID 504706; also: potency is read from the fitted curve at half-maximal effect; % of control where 0% means no effect; nearly all actives have a fitted effect of over 45% in size
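H1299 (p53-null), stable ts p53-A138V + BP100-Luc; 1000 cells/well, Opti-MEM/10% FBS; cpd 4 pt, 1:5; 24 h, 37 deg C, 5% CO2; detection reagent 10 min RT; luminescence.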
HEK293 tox – cytotoxic in the GLP-1 receptor inverse agonist counter-screen; HEK293 cAMP-luciferase reporter cells, luminescence, 24 h; AID 624418; Potency, µM (titrated, usually from 38.3 µM), for the others: at the top dose activity change, negative = inhibition, actives largely listed as inhibitors; actives 0.13% (n = 410,000);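 also: loss of luciferase light is scored as toxicity; potency is read from the fitted curve at half-maximal effect; % is scaled to controls: 0 for no effect and ±100 for the full control effect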
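Here, cytotoxicity is scored as loss of luminescence. The MLSMR collection was tested on cells seeded in medium containing 10% Nu serum, with a 24 hr compound exposure preceded by 12 hours of culture.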
GLP1R inv ag – inverse agonists of human GLP-1 receptor | P43220 | HEK293 GLP-1R CRE-luciferase, luminescence, 24 h; GLP-1R form is constitutively active | Potency, µM (series often up to 38.3 µM), for inactives: at the top dose activity change, negative = inhibition, hits mostly inhibitors | actives 1.6% (n = 410,000); also: potency is read from the fitted curve at half-maximal effect; % is scaled to controls: 0 for no effect and ±100 for the full control effect; nearly all actives have a fitted effect of over 55% in size
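qHTS in 1536-well format: reporter HEK293 cells expressing constitutive GLP-1R activity in DMEM + 10% Nu serum, 24 hr with compounds at 37 deg C, luminescence read after 12 min with detection reagent.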
GLP1R ag – GLP-1 receptor (human) agonism; Potency, µM (series often up to 45.6 µM), inactives show top-dose activation, actives largely listed as activators; HEK293 GLP-1R CRE-luciferase, luminescence, 4-6 h; cells express a hypersensitive GLP-1R form; actives 0.007% (n = 380,000); also: potency is read from the fitted curve at half-maximal effect; % of control where 0% means no effect
LDHA inh – LDHA (human) enzyme inhibition | purified LDHA, NADH/diaphorase-resazurin fluorescence; active compounds read low | activity change, % (values are at about 110 or 230 µM) | actives 0.15% (n = 480,000) | AID 1347041; in the data active = activity change below about -30%; inconclusive = mostly about -25% to -30%;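 also: plate controls were DMSO wells for no effect and wells without enzyme for full effect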
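LDH5 2 nM; NADH 0.06 mM, pyruvate 0.2 mM; 200 mM Tris pH 7.4, EDTA, Tween-20; 5 min RT. Detection: diaphorase 0.133 mg/mL + resazurin 37 µM, fluorescence ex540/em590 at 0 and 20 min; normalized to enzyme-free and DMSO wells.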
ClpP mod – qHTS Assay for Activators of ClpP. ATP-dependent Clp protease proteolytic subunit (Bacillus subtilis (strain 168)), P80244. actives 1.9% (n = 340,000). purified B. subtilis ClpP, FRET peptide cleavage, 20 min. Potency, µM (highest dose often 57.5 µM), for inactives: top-dose activity change, negative = active; active = well fitted falling curve with a large enough effect; inconclusive = small, poorly fitted or top-dose-only effect; inactive = no such curve, though single readings can be large or run the other way; also: potency is read from the fitted curve at half-maximal effect; the source files actives as falling curves though it sought activators and does not explain the sign; nearly all actives have a fitted effect of over 65% in size
Target sequence (P80244 whole entry, looked up): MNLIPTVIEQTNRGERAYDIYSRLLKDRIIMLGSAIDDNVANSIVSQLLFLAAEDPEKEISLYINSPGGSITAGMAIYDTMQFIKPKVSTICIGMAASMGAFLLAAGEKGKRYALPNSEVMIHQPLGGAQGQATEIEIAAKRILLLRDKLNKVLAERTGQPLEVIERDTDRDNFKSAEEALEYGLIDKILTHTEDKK
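Purified B. subtilis ClpP, 10 microg/mL final in Tris/HCl pH8 with KCl, BSA, glycerol and Tween-20, cleaved an Abz/nitrotyrosine-quenched decapeptide. Fluorescence (ex 320, em 430) was read at 0 and 20 min at room temperature. Delta was normalized to 5.8 microM ADEP and DMSO/no-enzyme controls.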
* = called active by the depositor; ? = inconclusive; nt = no result shown; [ ] = remark or other dose. Unless noted, calls follow the shape of the dose curve; as a rule, active = well fitted curve in the direction sought with a large enough effect; inconclusive = small, poorly fitted or top-dose-only effect, or another doubt; inactive = no such curve, though single readings can be large; an effect the other way counts as inactive or inconclusive.

SMILES	p53 reactivator	HEK293 tox	GLP1R inv ag	GLP1R ag	LDHA inh	ClpP mod
CCOCc1c(C(=O)NCC(c2ccco2)N2CCCC2)oc2ccccc12 (centres undefined)	-1%	7%	?	-3%	-2	-4%
COc1ccc(C)cc1NC(=O)C1CCN(C(=O)c2ccc(C(C)(C)C)cc2)CC1	16%	-19%	8.9µM*	23%	-3	nt
CCCn1c(NC(=O)c2ccc(Cl)c(S(=O)(=O)N3CCCC3)c2)nc2ccccc21	?	-15%	?	0%	-5	?
COc1cccc(/C=N/Nc2nc3ccccc3n3cnnc23)c1O	32µM*	2%	?	-4%	19	0%
O=C(COc1ncnc2sc3c(c12)CCCC3)Nc1ccc2c(c1)OCCO2	nt	nt	nt	nt	3	nt
CCCC(=O)N(Cc1cc(=O)[nH]c2ccccc12)c1ccc(C)cc1C	-5%	-22%	?	6%	-3	-13%
Cc1cc(OCCCn2cnc3ccccc3c2=O)ccc1[N+](=O)[O-]	4%	13%	7%	3%	1	1%
COc1ccc(C(C)=O)c(F)c1	nt	nt	nt	nt	-7	nt
COc1ccc(OC)c(S(=O)(=O)N2CCC(C(=O)Nc3cccc(C(F)(F)F)c3)CC2)c1	-11%	?	10µM*	-13%	5	2%
CC(=O)Nc1ccc(C(=S)NCC2(N(C)C)CCCCC2)cc1	4%	?	?	4%	2	nt
CC(C)(C)NC(=O)CSc1nnc(-c2ccccc2)c(-c2ccccc2)n1	4%	4%	8.9µM*	8%	2	-3%
COc1ccc(CNC(=O)[C@H](CCSC)NC(=O)N2CCn3c2nc2ccccc23)cc1	-7%	-15%	5µM*	16%	-9	0%
O=C(O)c1ccccc1-c1ccccc1C(=O)NNc1ccccc1	-4%	-8%	2.2µM*	-3%	7	-1%
COc1cccc(NC(=O)C(NCCC(C)C)c2ccccc2)c1 (centres undefined)	5%	-1%	?	6%	3	-5%
COc1ccc(C(=O)NCCC2=CCCCC2)cc1OC1CCN(C(C)C)CC1	?	-10%	?	11%	-3	nt
CC(O)CNc1nc2ccccc2n1-c1ncnc2sc3c(c12)CCC3 (centres undefined)	0%	?	10µM*	0%	-4	1%
COC(=O)c1[nH]c2cc(OC)c(OC)cc2c1NC(=O)Oc1ccccc1	-4%	-9%	34%	-2%	11	32µM*
CCOC(=O)c1ccc(N2C(=O)[C@@H](c3ccccc3)[C@H]2c2ccccc2)cc1	-7%	5%	5µM*	-2%	2	0%
COc1cccc(-c2nc(SCC(=O)NC3CCCC3)c(-c3ccccc3)[nH]2)c1	nt	-8%	?	nt	-8	32µM*
COCc1c(C(=O)N2CCN(Cc3nc4ccccc4s3)CC2)oc2ccccc12	?	13%	?	3%	-33*	-3%
COc1ccc(SC[C@H](Cc2ccccc2)N2CC[C@@H](C)CCC2=O)cc1	-8%	21%	?	11%	-1	0%
CC(=O)N/N=C\c1cccc(OC/C=C/c2ccccc2)c1	4%	-5%	3.5µM*	-4%	-2	0%
O=C(Nc1ccc(-n2cccn2)c(F)c1)C1CCCN(C(=O)c2ccoc2)C1 (centres undefined)	nt	nt	nt	nt	-31*	nt
COCCNC(=S)N/N=C(\C)c1ccc(Cl)c(Cl)c1	5%	7%	?	24%	0	0%
CC(=O)Nc1ccc(S(=O)(=O)N(C)c2ccccc2)cc1	-7%	-11%	0%	-7%	3	0%

Bioassay records as filed in PubChem.
